# Source: PubChem (National Center for Advancing Translational Sciences (NCATS))
# Tau fluor cs = counter-screen for tau fibril formation inhibitors | Potency, µM (top dose mostly 57.7 µM), inactives show at the top dose activity change, negative = decrease | AID 1463 | tau K18 P301L Alexa594 fluorescence, heparin fibrillization | 280,000 tested, 0.93% active; note: % is set by controls: 0 for no effect and ±100 for the full control effect; nearly all actives have a fitted effect of over 55% in size
#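 Human tau K18 P301L (15 uM unlabeled, 0.24 uM Alexa 594-labeled) in 100 mM sodium acetate pH 7 with 20 uM heparin, 6 hr at 37 C. ThT 30 uM added, 1 hr ambient; Alexa 594 FP and total fluorescence read at 555/632 nm.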
# HTT cytoprotect = protects HTT-Q103 PC12 cells, measured by ATP | PC12 HTT-Q103 induced, cytoprotection, ATP luminescence, 40 h | Potency, µM (top dose mostly 56.4 µM), without a hit: cytoprotection (ATP increase), most hits filed as activators | 230,000 tested, 0.14% active | AID 1471; note: % of control where 0% means no effect; nearly all actives have a fitted effect of over 45% in size
#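 PC12 cells stably carrying ecdysone-inducible Htt exon 1 (Q103)–GFP were induced with 100 nM tebufenozide (final) alongside library compounds in a dose series. Cytoprotection was scored as retained ATP by ATPlite luminescence.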
# Tau FP inhib = tau fibrillization inhibition (FP); P10636; K18 P301L tau heparin fibrillization, Alexa594 FP, 6 h; Potency, µM (top dose mostly 57.7 µM), inactives show at the highest dose activity, negative = inhibition, most hits filed as inhibitors; 280,000 tested, 0.39% active; note: % is set by controls: 0 for no effect and ±100 for the full control effect; nearly all actives have a fitted effect of over 55% in size
# Target sequence (P10636 561-689 P618L limits assumed): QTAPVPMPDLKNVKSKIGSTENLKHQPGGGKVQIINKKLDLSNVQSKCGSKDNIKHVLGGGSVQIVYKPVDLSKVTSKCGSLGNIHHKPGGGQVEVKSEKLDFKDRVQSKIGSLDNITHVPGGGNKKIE
#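 Human K18 P301L fragment (15 uM unlabeled plus 0.24 uM Alexa 594-labeled) in 100 mM sodium acetate pH 7 with compound, aggregation induced by 20 uM heparin for 6 hr at 37 C. ThT (30 uM) added for 1 hr, then Alexa 594 FP read.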
# Tau fibril ThT = tau fibrillization inhibition (ThT binding); P10636; recombinant tau K18 P301L (four-repeat tau fragment), heparin-induced fibrillization, ThT fluorescence; Potency, µM (highest dose often 57.4 µM), inactives show top-dose activity, negative = inhibition, actives largely listed as inhibitors; 270,000 tested, 2.1% active; note: % is set by controls: 0 for no effect and ±100 for the full control effect; nearly all actives have a fitted effect of over 55% in size
#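 Heparin-induced fibrillization of the P301L-mutant K18 repeat-domain fragment of human tau was followed by ThT binding in quantitative high-throughput format.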
# HTT aggregate = mutant huntingtin aggregation inhibition. PC12 HttQ103-GFP aggregates, Acumen cytometry, 40 h. Potency, µM (highest dose often 46.1 µM), inactives show at the highest dose activity change, negative = inhibition, usual class: inhibitors. 220,000 tested, 1.1% active; note: % is set by controls: 0 for no effect and ±100 for the full control effect; nearly all actives have a fitted effect of over 60% in size
#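 Using laser scanning cytometry, GFP-positive aggregates were counted after lysis of PC12 cells induced with 100 nM tebufenozide to express HTT exon 1 Q103–GFP. Compounds were tested in titration.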
# The depositor's hits bear a star; ? = inconclusive; · = not tested or not shown; [ ] = dose if it differs, or a comment. Shown are actives, neighbours in structure and some others; about 3.7% of the full set was active somewhere. Calls come from the whole dose curve; as a rule, active = well fitted curve in the direction sought with a large enough effect; inconclusive = small, poorly fitted or top-dose-only effect, or another doubt; inactive = no such curve, though single readings can be large; an effect the other way counts as inactive or inconclusive. Potency is the fitted concentration of half-maximal effect.
SMILES,Tau fluor cs,HTT cytoprotect,Tau FP inhib,Tau fibril ThT,HTT aggregate
COc1ccc2c(Cc3c4ccccc4cc4ccccc34)cncc2c1O,·,-2%[10 µM],·,·,·
C=CCOC(=O)C1=C(C)OC(N)=C(C#N)C1c1ccccc1F (stereo unspecified),-23%,7%[10 µM],-7%,-13%,19%
COc1ccc2[nH]c(=O)c(CN(Cc3cccs3)C(=S)Nc3cccc(C)c3)cc2c1,?,-26%[10 µM],?,-7%,3%
O=C(NCCn1ccc2ccccc21)c1ccc(Cl)cc1,?,·,-15%,?,·
Cc1ccccc1Cn1ccc(=NCc2ccccc2)cc1,-1%,·,-7%,-2%,18µM*
C/C(=N\Nc1ccc([N+](=O)[O-])cc1)c1ccc(-n2nncc2C)cc1,16µM*[quencher],6%[10 µM],?,7.1µM*,6%
COc1cc(-c2nnn(CC(=O)Nc3ccc(OC(F)(F)F)cc3)n2)cc(OC)c1OC,?,·,18µM*,-3%,·
Cc1cc(C)c(CSc2ncc(-c3ccc([N+](=O)[O-])cc3)[nH]2)c(C)c1,6.3µM*[quencher],-54%,-10%,5µM*,?
O=C(O)CNC(=O)c1ccc(CO)o1,·,-50%,·,·,·
OC[C@@H](O)[C@H](O)C(/C=N/Nc1ccccc1)=N\Nc1ccccc1,?,-4%[10 µM],-13%,28µM*,-8%[9.22 µM]
CC(=O)[C@H]1CC[C@@H]2[C@]1(C)CC=C1[C@]23C=C[C@]2(C[C@H](O)CC[C@@]12C)[C@H](C(=O)O)[C@@H]3C(=O)O,·,9%[10 µM],·,·,·
Cc1ccc(-n2ncc(Br)c(Br)c2=O)cc1,-19%,-97%[10 µM],?,16µM*,·
CN1CCN(CCCNN)CC1,·,5%[10 µM],·,·,·
COc1cccc(OC)c1OCCNC[C@@H]1CSc2ccccc2O1,·,-30%[1.9 µM],·,·,·
Cc1ccc(C)c(NC(=O)Nc2csc3c2CCCC3)c1,-20%,·,0%,?,·
O=[N+]([O-])c1cc(C(F)(F)F)cc([N+](=O)[O-])c1NCCNC(=S)Nc1cccc(F)c1,8.9µM*[quencher],-1%[10 µM],-7%,?,15%[9.22 µM]
COc1cccc2sc(NN)nc12,28µM*[quencher],-25%,?,?,-16%
N#C/C(=C\c1ccc(Br)cc1)c1nc(-c2cc3cc(Br)ccc3oc2=O)cs1,3%,·,2%,3%,·
CCOC(=O)c1c(C2COc3ccccc3O2)csc1N (stereo unspecified),25µM*[quencher],-30%[0.074 µM],9%,?,2%
Cc1cc2nc(-c3ccccc3)cc(=O)n2[nH]1,-6%,-9%[10 µM],5%,-6%,6%[9.22 µM]
O=C(N/N=C/c1cc(Br)ccc1O)c1ccccc1Cl,?,·,-6%,-13%,4µM*
COc1cc2cc3c(N)c(C(=O)Nc4sc(C)c(C)c4C#N)sc3nc2cc1OC,-27%,-16%,8%,5µM*,11%
Cc1ccc(CN2CCN(Cc3ccc(C)o3)[C@@H](C)C2)o1,·,1%[10 µM],·,·,·
Cc1c(Nc2cc(Cl)c3nonc3c2[N+](=O)[O-])c(=O)n(-c2ccccc2)n1C,10µM*[quencher],-205%,?,4µM*,?
CCOC(=O)c1ccc(NC(=S)NCCc2ccc(F)cc2)cc1,?,-27%,28µM*,6%,12%
SMILES,Tau fluor cs,HTT cytoprotect,Tau FP inhib,Tau fibril ThT,HTT aggregate
Cc1cc(C)cc([N+](=O)[O-])c1,·,-8%,·,·,·
Cc1ccc(C)c(N2CCN(C(=O)CCS(=O)(=O)c3cc(Br)cc4c3N(C(=O)C3CC3)CC4)CC2)c1,-19%,·,-5%,-10%,·
O=C(N/N=C/C(Cl)=C/c1ccc([N+](=O)[O-])cc1)C(=O)Nc1ccc(C(=O)O)cc1,-28%,15%[10 µM],0%,3.5µM*,12%[9.22 µM]
O=C(Oc1cccnc1)c1ccc([N+](=O)[O-])cc1,8.9µM*[quencher],14%[10 µM],12%,?,-13%
CCN1CCN(c2cc(C)c3cc(NC(=O)c4cccc(Cl)c4)ccc3n2)CC1,14µM*[quencher],·,7%,?,·
Cc1ccc(O)c(-c2n[nH]c3c2C(c2ccc(F)cc2)N(Cc2ccco2)C3=O)c1 (stereo unspecified),14µM*[quencher],·,4%,?,·
Cc1cc(N/N=C/c2ccc([N+](=O)[O-])o2)nc2ccccc12,?,12%,1%,1.6µM*,?
Cc1cc(O)c2c(c1O)C(=O)c1c(O)cc(C)c(O)c1C2=O,-27%,?,-15%,?,·
O=C1C2=C(c3ccccc31)[N+](=O)C1CCCCC1N2[O-] (stereo unspecified),-26%,-7%,?,16µM*,1%
Cc1ccccc1C(=O)Nc1ccc2c(C#N)c3nc4ccccc4nc3n2c1,?,12%[10 µM],-9%,5µM*,?
COc1cccc(C(=O)Nc2ccc3nc(N4CCC(C)CC4)cc(C)c3c2)c1,13µM*[quencher],·,6%,?,·
CN1CCc2c(sc3c2C(=O)NC(c2ccco2)N3)C1 (stereo unspecified),-21%,-12%[0.074 µM],?,?,5%
O=C(Nc1nc2ccc(F)cc2s1)c1nc(S(=O)(=O)Cc2ccccc2)ncc1Cl,-30%,·,-13%,7.1µM*,·
O=[N+]([O-])c1ccc(C2=NN(c3ccccc3)C(c3ccco3)C2)cc1 (stereo unspecified),-24%,0%[10 µM],11%,5µM*,30%[9.22 µM]
Cc1ccccc1OCCSCc1nc2ccccc2[nH]1,-25%,3%[10 µM],7%,-9%,3.5µM*
NCCS,?,26%,?,16µM*,4%
O=[N+]([O-])c1cccc(-c2nc(-c3ccccc3)c(-c3cccs3)[nH]2)c1,?,-12%,12%,-5%,-17%
c1ccc2c(c1)Nc1cc3ccccc3cc1S2,?,-10%[10 µM],?,2.2µM*,6%[9.22 µM]
COc1ccc(Nc2nc3[nH]c(=O)cc(O)c3s2)cc1,11%,·,2%,11%,10%
Cc1cccc(C)c1NC(=O)c1c(-c2ccccc2)noc1C,3%,-7%,1%,5%,?
CCc1ccc(/C=C2\SC(=S)N(CCC(=O)N3CCN(C)CC3)C2=O)cc1,-14%,18µM*,10%,-11%,12%
CC1(C)Cc2c(sc3nc(-c4cccs4)n(N)c(=O)c23)CO1,-12%,-96%,3%,-12%,10µM*
CCC(C(=O)O)N1C(=O)/C(=C/c2cccn2C)SC1=S (stereo unspecified),-1%,8%[10 µM],7%,13µM*,7%
